# Screening data as filed in PubChem BioAssay.
# Rows were chosen to be rich in hits. Some 4.8% of all compounds tested hit in one or more screens of this group.
# NALP1 yeast inh = inhibitors of NALP1 inflammasome in yeast; inhibition, % at 10 µM; S. cerevisiae NALP1/ASC/caspase-1 growth, X-gal OD620, 72 h; 0.61% of 280,000 active; in the data active = inhibition mostly above about 24%, no sharp cut-off; inactive = mostly below about 32%
# SKKanGAS inh = inhibitors of SKKanGAS S. pyogenes growth in kanamycin (SK-promoter or general growth effect). BacTiter-Glo, 6 h. inhibition, % at 7.5 µM. AID 1662. 1.3% of 300,000 active;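 active = mean replicate score, as percent of positive control median, at least 50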;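 note: strain carries kanamycin resistance gene driven by streptokinase promoter and grows in 40 µg/ml kanamycin; loss of luminescence reflects streptokinase promoter inhibition or plain growth inhibition; 0% = median of DMSO wells and 100% = positive control at its reference dose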
# PfHsp90 set2 = inhibits growth of yeast expressing Plasmodium falciparum Hsp90 | 0.32% of 310,000 active | inhibition, % at 9.4 µM | S. cerevisiae expressing PfHsp90, BacTiter-Glo ATP, 48 h; yeast lacking PDR1 and PDR3 efflux regulators;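 active = every replicate shows inhibition above about 80%, whatever the replicate mean, limit read from the data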;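 note: 0% = DMSO neutral controls and 100% = 20 µM radicicol positive controls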
# TIM10 inh = inhibits growth of TIM10 yeast strain; S. cerevisiae TIM10 strain growth, BacTiter-Glo luminescence, 24 h; inhibition, % at 10 µM; 1.4% of 330,000 active; AID 463195;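 active = inhibition of 40% or more at the single tested concentration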;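 note: wild-type TIM10 isogenic control strain grown at permissive 25 °C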
# tim23-1 inh = inhibits growth of tim23-1 mutant yeast; inhibition, % at 20 µM; 1.3% of 330,000 active; S. cerevisiae tim23-1 growth, BacTiter-Glo luminescence, 24 h; AID 463212;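 active = growth inhibition of the mutant yeast at or above 50%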;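 note: temperature-sensitive mutant grown at 25 °C; plate controls were DMSO-treated mutant yeast for no effect and medium wells lacking yeast for full effect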
# tim10-1 inh = tim10-1 yeast growth inhibition; S. cerevisiae tim10-1 ts strain growth, BacTiter-Glo, 24 h; inhibition, % at 20 µM; 2.2% of 330,000 active; AID 463190;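 active = inhibition of at least 40%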;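 note: mutant grown at 25 °C; 0% = DMSO wells with yeast and 100% = wells holding no yeast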
# Numbers without * were called inactive; nt = not tested or not shown.
SMILES,NALP1 yeast inh,SKKanGAS inh,PfHsp90 set2,TIM10 inh,tim23-1 inh,tim10-1 inh
Cc1cccc(OCc2nnc(SCC(=O)N3c4ccccc4CCc4ccccc43)o2)c1,nt,5,-31,13,33,17
COc1ccc(/C=N/NC(=O)C[n+]2ccccc2)c(OC)c1OC,9,1,-14,-11,15,9
Cc1cc(C(=O)Nc2cccc(C(=O)O)c2)c(C)o1,0,3,0,1,5,3
COCCn1c(N)c(C(=O)Nc2sc3c(c2C(=O)OC)CCCC3)c2nc3ccccc3nc21,9,58*,-17,13,18,11
Cc1nn(-c2cccc(Cl)c2)c(Cl)c1/C=N/NC(=O)c1cccnc1,24,-4,-14,3,22,3
Cn1nccc1C(=O)Nc1sc2c(c1C#N)CCCC2,0,-6,-8,10,26,21
O=C(Nc1cccc(N=Cc2cc(Br)cc(Br)c2O)c1)c1ccco1,65*,17,9,nt,nt,nt
N#C/C(=C/c1ccc(O)c(O)c1)C(=O)NCc1ccc(Cl)cc1,-10,20,6,0,1,11
CC1(C)CC2(CCCN3C(=O)CSC32)CCS1 (stereo not drawn),38*,0,-5,-14,0,-5
Oc1ccccc1-c1cc(-c2ccco2)[nH]n1,-3,13,-8,13,36,-4
CCOc1ccc(NC(=O)C2CCN(S(=O)(=O)c3cccs3)CC2)cc1,39*,-8,7,-6,17,15
CCC(=O)N1c2ccccc2NC2=C(C(=O)CCC2)C1c1ccccc1 (stereo not drawn),-4,5,-7,3,1,-4
CC(C)(C)OC(=O)[C@H](Cc1ccccc1)NC(=O)c1[nH]cnc1C(=O)Nc1cccc(Cl)c1,nt,72*,9,24,12,28
O=C(NC(=S)N1CCN(c2nc(-c3ccccc3)cs2)CC1)c1cncc(Br)c1,-3,77*,-49,22,14,17
Cc1onc(-c2c(Cl)cccc2Cl)c1C(=O)N1CCN(c2ccc(F)cc2)CC1,9,11,0,12,32,20
CCOC(=O)c1sc(NC(=O)Nc2ccc(Cl)cc2)cc1C,36,81*,-4,7,4,12
C=C(CC1([C@@H](NP(=O)(c2ccccc2)c2ccccc2)[C@H]2C[C@@H]2CCCC)CC1)c1ccccc1,27,77*,15,1,12,-13
O=C(OCC(=O)C12CC3CC(CC(C3)C1)C2)c1ccc(CO)cc1,nt,nt,11,16,21,21
CC(=O)NC(c1cccs1)c1cc(F)c2cccnc2c1O (stereo not drawn),nt,nt,-13,8,50,40
C(=C\c1nc2ccccc2[nH]1)/c1ccccc1,-6,22,78*,31,43,30
CCCC1=C/C(=C/c2ccc(-c3ccccc3OC)o2)C(=O)O1,30,-5,-1,17,23,28
COC(=O)C(C)N(C(=O)c1cccc(Cl)c1)c1c(C)cccc1C (stereo not drawn),34,0,4,30,35,35
COC(=O)N/N=C/c1ccccc1OCc1ccccc1,38,5,-5,36,9,30
O=C(CSc1nnc(-c2ccco2)n1Cc1ccccc1)NC(=O)NCc1ccccc1,12,5,6,-16,-23,23
O=C(Cc1cccc(NC(=O)C2CCCN(C(=O)CCc3ccccc3)C2)c1)Nc1cccc(C(=O)N2CCCC2)c1 (stereo not drawn),nt,nt,-6,-5,10,2
SMILES,NALP1 yeast inh,SKKanGAS inh,PfHsp90 set2,TIM10 inh,tim23-1 inh,tim10-1 inh
CN(c1cccc(Cl)c1)S(=O)(=O)c1cccc(C(=O)Nc2nc3ccccc3[nH]2)c1,11,90*,16,27,48,39
CCN(CC)C(=S)Sc1c(-c2ccccc2)c2cc(Cl)ccc2[nH]c1=O,8,92*,-7,23,11,30
Cc1csc(NC(=O)c2c(O)c3c(n(CC(C)C)c2=O)CCCC3)n1,31*,61*,17,16,19,12
COc1cccc(/C=N/NC(=S)NC2CC3CCC2C3)c1OC (stereo not drawn),6,3,-9,17,4,-12
COc1ccc(O)c(-c2cc(-c3ccccc3[N+](=O)[O-])[nH]n2)c1,15,-3,-12,35,36,21
NS(=O)(=O)c1ccc(CCNC(=O)c2cc(-c3ccc(Br)cc3)nc3ccccc23)cc1,3,32,1,4,7,24
CCC(=O)NC(c1cccs1)c1ccc2cccnc2c1O (stereo not drawn),1,41,114*,39,49,22
CCN(Cc1ccccc1)C1CCN(Cc2ccc(SC)cc2)CC1,28*,6,-12,-38,-39,-26
COc1ccc(-c2nn(C)c3sc(C(=O)NCc4ccco4)cc23)cc1OC,4,5,-21,-31,-20,-21
Cc1cc(NS(=O)(=O)c2ccc(NC(=O)NC3CCCCC3)cc2)no1,22,-2,nt,-11,-3,11
CC(C)(C)C(=O)NC(=S)NNC(=O)c1sc2ccccc2c1Cl,18,100*,99*,-4,21,-59
CC(C)CNC(=O)c1c2c(nc3ccccc13)-c1ccccc1CC2,7,-1,nt,-1,-7,22
CN1C[C@H](C(=O)NC2(C)OC3(O)[C@@H]4CCCN4C(=O)[C@H](Cc4ccccc4)N3C2=O)CC2c3cccc4[nH]cc(c34)C[C@H]21 (stereo partly drawn),nt,3,-5,9,-9,6
CCCCCCSc1ccc(-c2nc3ccc(C)cn3c2NCc2ccccc2)cc1OC,nt,33,6,13,13,18
O=c1c(C(c2ccccc2)c2c(O)sc3ccccc3c2=O)c(O)sc2ccccc12,15,97*,nt,-6,31,-217
CCOC(=O)c1c(N)sc(C(O)(C(F)(F)F)C(F)(F)F)c1-c1ccc(Cl)cc1,2,76*,64,19,37,20
O=S(=O)(c1ccc(Br)s1)N1CCc2ccccc2C1,14,16,4,11,27,17
COc1ccc(-c2ccc([C@H]3[C@@H]4C=CCC[C@@]4(C)C(=O)N3Cc3ccccc3)c(F)c2)cc1,2,58*,-5,6,1,18
COc1ccc(-c2n[nH]c(C(F)(F)F)c2-c2cc3ccccc3o2)c(O)c1,11,99*,73,17,-127,16
Cc1cc(C(=O)Nc2cccc(O)c2)c(C)o1,35*,-4,-12,-17,-11,-27
O=C(CCN1C(=O)/C(=C\c2ccccc2Cl)SC1=S)N1CCN(c2ccccc2)CC1,29*,10,nt,7,-9,18
Cc1ccc(OCC(=O)NS(=O)(=O)c2ccccc2)cc1,11,-11,3,11,-1,2
O=C(c1ccc(Cl)cc1)N1CCCC(C(=O)N2CCN(c3ccccc3)CC2)C1 (stereo not drawn),44*,2,nt,0,12,0
O=C(OCc1ccccc1)c1cccc(-c2nnn(Cc3ccccc3)n2)c1,-13,55*,7,1,-3,33
COc1ccc(/C(N)=N/OC(=O)CCCc2ccccc2)cc1OC,23,-5,6,6,6,29
